Only some compounds are listed: those with a hit (about 1.3% of all), similar ones and a draw of the others.
TRPML1 agonist: activates the human TRPML1 channel | activation, % (test concentration not listed) | Q9GZU1 | hit rate 0.12% among 410,000 | TRPML1-expressing cells, Ca2+ dye fluorescence, FDSS | AID 624414; in the data active = activation above about 50%; inconclusive = mostly about 30% to 49%; note: 0% is about no effect
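Kinetic FDSS Ca2+ read in Tet-induced TRPML1-DL cells (ABD Ca8 dye plus quencher, 45-90 min RT loading): baseline, then compound, then 110 s agonist window; EC80 agonist 54-4 at 4uM final added afterwards for a 110 s antagonist window.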
Vif-A3G inh: inhibitors of Vif-APOBEC3G interaction. hit rate 0.076% among 410,000. Potency, µM (series often up to 46.1 µM), for the others: at the highest dose activity, negative = active, usual class: inhibitors. AID 602310. Q9HC16. HeLa A3G-eYFP + Vif (tagged APOBEC3G with the HIV-1 protein that degrades it), YFP fluorescence, overnight; note: potency is the fitted concentration of half-maximal effect; % is set by controls: 0 for no effect and ±100 for the full control effect; nearly all actives have a fitted effect of over 60% in size
Target sequence (Q9HC16 whole entry, looked up): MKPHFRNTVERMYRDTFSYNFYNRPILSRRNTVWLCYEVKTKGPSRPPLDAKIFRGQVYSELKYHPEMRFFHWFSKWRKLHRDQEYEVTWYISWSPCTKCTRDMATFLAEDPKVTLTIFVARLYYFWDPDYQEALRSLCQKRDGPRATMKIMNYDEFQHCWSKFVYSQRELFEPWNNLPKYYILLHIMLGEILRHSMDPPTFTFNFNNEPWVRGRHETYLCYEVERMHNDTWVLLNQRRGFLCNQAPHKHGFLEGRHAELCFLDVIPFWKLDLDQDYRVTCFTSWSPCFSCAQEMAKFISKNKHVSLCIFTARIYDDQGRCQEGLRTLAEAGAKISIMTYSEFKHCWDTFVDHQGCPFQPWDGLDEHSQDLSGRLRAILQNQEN
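Read-out is eYFP fluorescence (Ex 488/Em 500-530) from Vif-expressing HeLa A3G-eYFP cells; more signal means A3G escaped Vif-mediated degradation. Cells plated overnight, compound pinned in, incubated overnight at 37 deg C.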
Glioma ERSR ind: inducers of ER stress response in human glioma cells | Potency, µM, for inactives: top-dose activation, most hits filed as activators | AID 602332 | hit rate 0.02% among 420,000 | U87-MG GRP78 promoter luciferase reporter, 16 h; note: potency is the fitted concentration of half-maximal effect; series mostly up to about 76 µM; % of control where 0% means no effect; nearly all actives have a fitted effect of over 35% in size
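Stably transfected U87-MG glioma cells carrying a GRP78-based luciferase sensor; 16 h compound incubation. Luminescence end-point read 10 min after Bright-Glo addition at room temperature.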
ALOX12 inh: ALOX12 (human) lipoxygenase inhibition; P18054; purified 12hLO, xylenol orange hydroperoxide absorbance; Potency, µM (top dose mostly 108 µM), for the others: at the top dose activity change, negative = inhibition, most hits filed as inhibitors; hit rate 1.1% among 580,000; AID 1671190; note: potency is the fitted concentration of half-maximal effect; % is set by controls: 0 for no effect and ±100 for the full control effect
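Purified human 12hLO (150 nM final) in 25 mM Hepes, 0.01% Triton X-100, pH 7.0 was preincubated 15 min at room temperature with compound. Then 40 uM arachidonic acid was added, 30 min. Hydroperoxide was read by Fe-XO absorbance ratio 573/405 nm.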
TRPML1 inh: blocks the human TRPML1 channel; Q9GZU1; activity change, negative = inhibition, % (no concentration beside the values); TRPML1-inducible cells, Ca2+ dye fluorescence, FDSS; stronger effect = lower value; inhibition of EC80 agonist-evoked calcium signal; hit rate 0.02% among 390,000; in the data active = activity change below about -50%; inconclusive = between about -30% and that limit;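 note: stimulus is agonist 54-4 at its EC80 concentration; % is set by controls: 0 for no effect and ±100 for the full control effect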
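Tet-induced TRPML1-DL cells loaded with Ca8 no-wash calcium dye were read kinetically on FDSS. Compound addition was followed by EC80 agonist 54-4 (4 uM final); inhibition was read over 110 s.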
Vif-APOBEC3F blk: Vif-A3F binding inhibition; hit rate 0.2% among 390,000; AID 602313; Potency, µM (titrated, usually from 46.1 µM), inactives show top-dose activity, negative = active; HeLa A3F-eYFP + Vif (tagged APOBEC3F with the HIV-1 protein that degrades it), YFP fluorescence increase; note: potency is the fitted concentration of half-maximal effect; % of control where 0% means no effect; nearly all actives have a fitted effect of over 65% in size
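Fluorescence increase (Ex 488/Em 500-530) after overnight compound treatment at 37 deg C flags inhibition of Vif-driven A3F-eYFP loss in stable HeLa A3F-eYFP/Vif cells seeded overnight beforehand.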
The depositor's hits bear a star; ? = inconclusive; nt = not tested or not shown; ! = a repeat was not active; [ ] = remark or other dose. Unless noted, calls come from the whole dose curve; as a rule, active = well fitted curve in the direction sought with a large enough effect; inconclusive = small, poorly fitted or top-dose-only effect, or another doubt; inactive = no such curve, though single readings can be large; an effect the other way counts as inactive or inconclusive.

SMILES	TRPML1 agonist	Vif-A3G inh	Glioma ERSR ind	ALOX12 inh	TRPML1 inh	Vif-APOBEC3F blk
Cc1ccc2[nH]c(=O)c(CN(CCc3ccccc3)C(c3nnnn3Cc3ccco3)C(C)C)cc2c1 (stereo not drawn)	2	1%	-1%	11µM*	47	-9%
C#CCN(C[C@H]1[C@H](OC(=O)NCCCCCC)[C@H](OC(=O)NCCCCCC)C[C@@H](C(=O)OC)[C@H]1C(=O)OC)S(=O)(=O)c1ccc(C)cc1	1	1%	2%	-26%	-14	-4%
Cc1ccc(/C(O)=C2\C(=O)C(=O)N(c3nc4ccccc4s3)C2c2ccc(O)cc2)cc1 (stereo not drawn)	nt	nt	nt	18µM*	nt	nt
COc1ccccc1NC(=S)NCCSc1ccc(C)cc1	1	1%	-1%	45µM*	-7	?
Cc1c(Cl)cccc1NC(=O)Nc1nnc(N(C)Cc2ccccc2)s1	58*	?	-2%	-21%	-15	?
Cc1cc(SCC(=O)N/N=C/c2ccc(O)c(O)c2)c(C)cc1Br	4	-5%	-3%	6.3µM*	10	nt
Cc1ncc(-c2ccc(C)c(S(=O)(=O)N3CCN(c4cccc(C(F)(F)F)c4)CC3)c2)o1	nt	nt	nt	-30%	nt	nt
O=C(/C=C/c1ccco1)Oc1ccc(Sc2ccc(OC(=O)/C=C/c3ccco3)cc2)cc1	nt	nt	nt	11µM*	nt	nt
COc1ccccc1NCC(=O)c1ccc(C)c(C)c1	1	1%	-5%	16µM*	-4	?
O=S(=O)(O)Sc1ccccc1	0	1%	-1%	?	0	1%
Cc1nc([C@@H]2CN(S(=O)(=O)c3ccc4c(c3)CCCC4)C[C@H]2C(N)=O)n[nH]1	nt	nt	nt	27%	nt	nt
COc1ccccc1C(=O)Nc1ccc2c(c1)CN(Cc1ccc(F)cc1)C(=O)C(C)O2 (stereo not drawn)	nt	nt	nt	-6%	nt	nt
O=C(O)C[C@@H]1CCN(C(=O)c2ccco2)C[C@@H]1CC1=NCCc2ccccc21	nt	nt	nt	6%[176 µM]	nt	nt
COc1ccc(C(=O)Sc2ccc(C)cc2)cc1	nt	nt	nt	9%	nt	nt
CCCn1c(NC(=O)c2nn(C)c(=O)c3ccccc23)nc2ccccc21	nt	nt	nt	51%	nt	nt
O=C(NCc1ccccc1)c1ccc(C(=O)NCc2ccccc2)cc1	0	-1%	-4%	-19%	-22	-2%
CCOc1ccc(CN(C)C(=O)Cn2c(=O)c3c(ncn3C)n(C)c2=O)cc1	nt	nt	nt	11%	nt	nt
COc1cc(F)cc(-c2ccc(COc3ccc4c(cnn4CCC(=O)O)c3)cc2)c1	nt	nt	nt	28µM*	nt	nt
CN(CC(=O)NC1CC1)C(=O)Cc1cccc(C(F)(F)F)c1	nt	nt	nt	22%	nt	nt
Cc1c(Cl)cccc1NC(=S)NCCC(c1ccccc1)c1ccccc1	0	1%	-10%	25µM*	-1	1%
Cc1ncc(-c2ccc(S(=O)(=O)Nc3ccc(F)cc3)cc2)o1	nt	nt	nt	-22%	nt	nt
Oc1ccc(/C=N/N2CCN(C3c4ccccc4-c4ccccc43)CC2)cc1O	-1	-6%	-1%	18µM*	-1	-1%
Cc1ccc(C(=O)COC(=O)CCC(=O)Nc2cc(C(F)(F)F)ccc2Cl)cc1[N+](=O)[O-]	nt	nt	nt	-3%	nt	nt
COc1ccc(OCC(O)CN2CCN(c3ccc(OC)cc3)CC2)cc1 (stereo not drawn)	0	-3%	-6%	?	?	-11%
CCCN(CCC)CC1=C(C(=O)OCC)C(c2ccc(C)cc2)NC(=O)N1 (stereo not drawn)	nt	nt	nt	14µM*	nt	nt
SMILES	TRPML1 agonist	Vif-A3G inh	Glioma ERSR ind	ALOX12 inh	TRPML1 inh	Vif-APOBEC3F blk
C=C[C@@H]1c2ccccc2N(S(=O)(=O)c2ccc(C)cc2)[C@H](c2ccccc2)C1(C#N)C#N	63*!	-4%	-4%	-18%	-21	-8%
Oc1c(Br)cc(Br)cc1C=NCc1ccccc1	0	-1%	-3%	?	-4	3%
Cc1c(Cl)cccc1Nc1n[nH]c(=S)s1	0	1%	-3%	22µM*	22	-7%
CC(=O)Nc1ccc(CN2CCC3(CC(c4cccc(C(F)(F)F)c4)=NO3)C2)cc1 (stereo not drawn)	nt	nt	nt	-1%[6.33 µM]	nt	nt
CC(C)(C)c1ccc(-c2cc(C[C@H]3CNCC[C@H]3CC(=O)N3CCC(n4c(=O)[nH]c5ccccc54)CC3)no2)cc1	nt	nt	nt	32µM*	nt	nt
O=C(Nc1ccc(Cl)c(C(F)(F)F)c1)c1nn(-c2cccc(Cl)c2)ccc1=O	nt	nt	nt	0%	nt	nt
CCOC(=O)C(=NC1CCS(=O)(=O)C1)NNc1cc(Cl)ccc1Cl (stereo not drawn)	0	0%	0%	?	-13	-12%
CSc1oc(-c2ccco2)nc1S(=O)(=O)c1ccccc1	0	0%	-6%	35µM*	3	-12%
Cc1sc2nc(C3CC3)nc(N3CCN(C(=O)c4ccc(F)cc4)CC3)c2c1C	0	0%	-6%	1%	19	2%
COc1ccc2sc(NC(C)=O)nc2c1	0	-8%	5%	?	-20	-15%
CC1CC2=C(NC(=S)NC2c2ccccc2F)/C(=C/c2ccccc2F)C1 (stereo not drawn)	1	-1%	0%	35µM*	-2	7%
COc1ccc(-c2cc3ccc(OCC(=O)OC(C)(C)C)cc3oc2=O)cc1	nt	nt	nt	28%	nt	nt
CCOCCCNC(=O)c1nnn2cc(-c3ccccc3)[nH]c(=O)c12	nt	nt	nt	18µM*	nt	nt
CCC(OC(=O)c1nn(CC)c(=O)c2ccccc12)C(=O)Nc1cc(C)on1 (stereo not drawn)	nt	nt	nt	-1%	nt	nt
O=C(Nc1cccc(Cl)c1)OCCOCCOC(=O)Nc1cccc(Cl)c1	0	0%	-2%	-4%	-10	-12%
CN(Cc1ccc(-c2ccc(Cl)cc2)o1)C(=O)CSc1nnc(C2CC2)n1Cc1ccco1	nt	nt	nt	16µM*	nt	nt
CC[n+]1c(/C=C2/C=C(C)CC(C)C2)sc2ccccc21 (stereo not drawn)	2	10%	9%	?	-5	6%
Cc1[nH]c2ccccc2c1/C=C/c1ccc2ccccc2n1	23	11µM*	-6%	nt	nt	nt
CCNC(=O)NC(=O)C(C)OC(=O)c1cc(-c2ccco2)nc2ccccc12 (stereo not drawn)	nt	nt	nt	13µM*	nt	nt
Clc1cccc(OCCN2CCCC2)c1	1	4%	0%	0%	-3	2%
O=C(NC(=S)N1CCN(C2CCCCC2)CC1)c1ccccc1	0	4%	4%	-16%	21	22µM*
O=C1C(=C(I)I)c2ccccc2-c2ccccc21	0	-20%	-14%	5.6µM*	-4	10%
O=C1c2ccccc2NC(c2ccc(-c3ccc(Br)cc3)o2)N1O (stereo not drawn)	1	-4%	-2%	20µM*	10	-11%
CCCn1c(N)c(N(CCOC)C(=O)c2cccnc2OCC)c(=O)[nH]c1=O	nt	nt	nt	16µM*	nt	nt
CCOC(=O)c1nn(-c2ccc(C)cc2)c(=O)c2c(N)scc12	0	-4%	-3%	25µM*	49	0%

Source: PubChem BioAssay (National Center for Advancing Translational Sciences (NCATS))
